Screens from PubChem.
Only some compounds are listed: those with a hit (about 12% of all), similar ones and a draw of the others.
Sfp PPTase inh – Sfp phosphopantetheinyl transferase inhibition; Q9F4F7; Biochemical Sfp PPTase activity, qHTS; Potency, µM, most hits filed as inhibitors; hit rate 3.5% among 310,000;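 also: the enzyme is Sfp with the accession as filed and its product quenches rhodamine fluorescence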
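Buffer: 50 mM Hepes-Na pH 7.6, 10 mM MgCl2, 0.01% Nonidet P-40, 0.01% BSA. Enzyme 15 nM, pre-exposed to compound 15 min; substrates then added and fluorescence change tracked over 30 min.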
HP1b binding inh – HP1-beta chromodomain-methylated histone interaction inhibition. P83916. AlphaScreen HP1-beta / biotin-H3K9me3 peptide binding. Potency, µM (top dose mostly 114 µM), most hits filed as inhibitors. hit rate 0.56% among 390,000; also: nearly all actives have a fitted effect of over 70% in size
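AlphaScreen: HP1-beta (50 nM) preformed 30 min with biotin-H3(1-18)K9me3 peptide (50 nM) in PBS pH 7.4, 0.01% Tween-20. Compound added for 30 min at RT, then streptavidin donor/nickel chelate acceptor beads (10 ug/mL) for 30 min.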
G9a inh-1 – inhibitors of human histone lysine methyltransferase G9a. Q96KQ7. G9a H3K9 monomethylation, AlphaScreen, 2 h. Potency, µM (doses to about 102 µM), usual class: inhibitors. hit rate 8.8% among 350,000. AID 504332; also: nearly all actives have a fitted effect of over 75% in size
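Chemiluminescent proximity detection of H3K9 monomethylation, read after 10 min bead incubation in the dark. Reaction: 20 nM G9a, 500 nM biotin-H3K9 peptide, 20 uM SAM cofactor, 2 h, room temperature, following 15 min enzyme-compound preincubation.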
JMJD2A Tudor inh – inhibitors of human JMJD2A Tudor domain; AlphaScreen JMJD2A-Tudor / H3K4me3 peptide binding; AID 504339; Potency, µM (top dose mostly 114 µM), most hits filed as inhibitors; hit rate 4.4% among 390,000; also: nearly all actives have a fitted effect of over 50% in size
BAZ2B block – inhibitors of human BAZ2B bromodomain; Potency, µM (series often up to 114 µM), usual class: inhibitors; AID 504333; hit rate 4.4% among 360,000; AlphaScreen BAZ2B-H3K14Ac peptide displacement; also: nearly all actives have a fitted effect of over 60% in size
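In this displacement format the biotinylated H3(5-23) peptide acetylated at Lys14 serves as ligand at 50 nM, with BAZ2B at 50 nM in PBS pH 7.4 containing 0.01% Tween-20. Donor and acceptor beads are 10 ug/mL final.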
12-hLO 8HQ R1 – 12-hLO (human) inhibition, 8HQ series round 1. hit rate 60% among 35. Potency, µM, usual class: inhibitors. shares compounds with BAZ2B block. purified 12-hLO, cuvette UV 234 nm product formation;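 active = compounds that slowed 12-hLO product formation enough to yield a measured IC50 potency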
JMJD2E inh-1 – JMJD2E demethylase inhibition by 8HQ compounds | JMJD2E demethylase, FDH-coupled NADH fluorescence | shares compounds with BAZ2B block | hit rate 89% among 130 | Potency, µM (top dose mostly 57 µM), actives largely listed as inhibitors
Target sequence (B2RXH2 1-337 limits assumed): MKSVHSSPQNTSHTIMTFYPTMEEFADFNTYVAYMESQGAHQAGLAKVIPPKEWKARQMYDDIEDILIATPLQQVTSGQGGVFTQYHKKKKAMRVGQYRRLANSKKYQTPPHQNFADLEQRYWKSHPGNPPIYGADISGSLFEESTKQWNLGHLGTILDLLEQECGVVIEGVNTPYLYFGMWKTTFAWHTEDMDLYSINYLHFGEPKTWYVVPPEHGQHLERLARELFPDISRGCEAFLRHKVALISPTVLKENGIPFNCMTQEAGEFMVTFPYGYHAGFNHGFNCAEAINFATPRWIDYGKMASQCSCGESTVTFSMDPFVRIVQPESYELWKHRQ
JMJD2E inh-2 – confirmation of inhibitors of human JMJD2E demethylase | shares compounds with JMJD2A Tudor inh | Recombinant JMJD2E, FDH-coupled NADH fluorescence (FDH is formaldehyde dehydrogenase) | Potency, µM (highest dose often 56.8 µM), usual class: inhibitors | hit rate 93% among 140 | AID 2677
FDH counter – FDH (Pseudomonas putida) inhibition counter-screen | shares compounds with JMJD2A Tudor inh | FDH enzyme assay, NADH fluorescence kinetic | Potency, µM (highest dose often 56.7 µM), most hits filed as inhibitors | hit rate 10% among 140
Target sequence (P46154 whole entry, looked up): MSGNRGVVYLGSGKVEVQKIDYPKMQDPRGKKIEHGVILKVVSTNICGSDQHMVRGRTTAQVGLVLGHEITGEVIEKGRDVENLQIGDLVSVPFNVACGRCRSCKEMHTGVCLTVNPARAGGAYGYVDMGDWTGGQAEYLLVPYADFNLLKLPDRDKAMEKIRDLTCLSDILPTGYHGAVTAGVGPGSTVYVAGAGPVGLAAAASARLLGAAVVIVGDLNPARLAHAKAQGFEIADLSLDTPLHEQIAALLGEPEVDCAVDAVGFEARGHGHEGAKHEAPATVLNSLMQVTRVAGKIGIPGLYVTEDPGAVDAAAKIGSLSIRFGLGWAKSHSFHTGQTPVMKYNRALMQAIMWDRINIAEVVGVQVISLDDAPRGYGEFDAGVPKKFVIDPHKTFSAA
JMJD2E MALDI inh – inhibitors of human JMJD2E demethylase; Potency, µM, hits mostly inhibitors; recombinant JMJD2E demethylation, MALDI-TOF-MS; shares compounds with JMJD2A Tudor inh; hit rate 90% among 45;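 active = compounds whose IC50 for blocking JMJD2E demethylation is below 100 µM; inconclusive = dose dependent effect but IC50 above 100 µM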
G9a inh-2 – inhibits human G9a histone lysine methyltransferase, hit confirmation; Potency, µM, hits mostly inhibitors; shares compounds with JMJD2A Tudor inh; hit rate 89% among 370; G9a H3K9 monomethylation, AlphaScreen, 2 h; also: nearly all actives have a fitted effect of over 65% in size
Each line names hits and unclear results; the compound was inactive in the other large screens (follow-up assays come after a bar, where shown). Unless noted, calls follow the shape of the dose curve; as a rule, active = well fitted curve in the direction sought with a large enough effect; inconclusive = small, poorly fitted or top-dose-only effect, or another doubt; inactive = no such curve, though single readings can be large; an effect the other way counts as inactive or inconclusive.

O=S(=O)(Nc1ccccc1F)c1ccc(O)c2ncccc12	none (no result: Sfp PPTase inh, HP1b binding inh, G9a inh-1, JMJD2A Tudor inh, BAZ2B block) | JMJD2E inh-1 29µM | JMJD2E inh-2 13µM | FDH counter inactive
CC(C)c1ccc(N2C(=O)CC(Sc3ncn[nH]3)C2=O)cc1 (stereo unspecified)	Sfp PPTase inh 56µM, G9a inh-1 1.3µM, JMJD2A Tudor inh 7.1µM | JMJD2E inh-2 5.6µM | FDH counter 0.25µM
Cc1ccc(NC(=O)CCS(=O)(=O)c2cccc3nonc23)c(Br)c1	G9a inh-1 inconclusive
COc1cccc(NC(=O)CN(C)C(=O)Cn2c(=O)oc3ccccc32)c1	none (no result: Sfp PPTase inh)
Oc1ccc(CNCc2ccccc2F)c2cccnc12	JMJD2A Tudor inh 25µM (no result: Sfp PPTase inh, HP1b binding inh, G9a inh-1, BAZ2B block) | JMJD2E inh-1 6.5µM | JMJD2E inh-2 inconclusive | FDH counter inactive | JMJD2E MALDI inh 21
CCC(=O)NC(c1ccc(C)cc1)c1cc([N+](=O)[O-])c2cccnc2c1O (stereo unspecified)	Sfp PPTase inh inconclusive, G9a inh-1 inconclusive, JMJD2A Tudor inh 22µM, BAZ2B block 4µM | 12-hLO 8HQ R1 2.3µM | JMJD2E inh-1 13µM | JMJD2E inh-2 13µM | FDH counter inactive
COc1ccc(N2CCN(C(=O)COC(=O)c3ccc(OC(F)F)cc3)CC2)cc1	none (no result: Sfp PPTase inh)
CC(=O)c1ccc(N=C2C(=O)Nc3ccccc32)cc1	G9a inh-1 inconclusive
CC1=C(C(=O)Nc2ccccc2C)C(c2cccs2)n2nc(SCc3ccccc3)nc2N1 (stereo unspecified)	none (no result: Sfp PPTase inh)
CNc1ccc(S(=O)(=O)NCC(=O)OC(C)C(=O)N(C)Cc2ccccc2)cc1[N+](=O)[O-] (stereo unspecified)	none (no result: Sfp PPTase inh)
COc1ccc(NC(=O)C2CC(=O)n3cnnc3S2)cc1 (stereo unspecified)	Sfp PPTase inh 56µM, G9a inh-1 inconclusive, JMJD2A Tudor inh 11µM | G9a inh-2 0.18
CC(C(=O)Nc1ccccc1)C(=O)Nc1ccccc1	none
COc1ccc(CNC(=O)C2=C(C)C(=O)OC23CCCCC3)cc1OC	none (no result: Sfp PPTase inh)
O=C(O)c1cc(Br)c(O)c2ncccc12	none (no result: Sfp PPTase inh, HP1b binding inh, G9a inh-1, JMJD2A Tudor inh, BAZ2B block) | JMJD2E inh-1 0.0073µM | JMJD2E inh-2 inconclusive | FDH counter inactive
CCC(=O)NC(c1ccc(C)cc1)c1ccc2cccnc2c1O (stereo unspecified)	JMJD2A Tudor inh 79µM, BAZ2B block 22µM | 12-hLO 8HQ R1 inactive | JMJD2E inh-1 13µM | JMJD2E inh-2 13µM | FDH counter inactive
CCC(=O)NC(c1cccs1)c1cc(Cl)c2cccnc2c1O (stereo unspecified)	none | 12-hLO 8HQ R1 1µM | JMJD2E inh-1 13µM | JMJD2E inh-2 13µM | FDH counter inactive
CC(=O)Nc1ccc(NS(=O)(=O)c2c(C(=O)N3CCCCCC3)c(C)n(C)c2C)cc1	none (no result: Sfp PPTase inh)
COc1cccc(NC(=O)C2CC(=O)N=C(N)S2)c1 (stereo unspecified)	none
COc1ccc(Cc2nnc(SCC(=O)NC3CCCCC3)n2C)cc1	G9a inh-1 inconclusive | G9a inh-2 10
COc1cccc(NC(=O)C2CC(=O)n3cnnc3S2)c1 (stereo unspecified)	Sfp PPTase inh 45µM, G9a inh-1 0.63µM, JMJD2A Tudor inh 18µM, BAZ2B block inconclusive | G9a inh-2 0.18
OCc1cn(Cc2ccc(O)c3ncccc23)cn1	BAZ2B block 1µM (no result: Sfp PPTase inh, HP1b binding inh, JMJD2A Tudor inh) | JMJD2E inh-1 11µM | JMJD2E inh-2 11µM | FDH counter inactive
CN1CCN(Cc2cc(COCc3ccccc3)c3cccnc3c2O)CC1	G9a inh-1 inconclusive, JMJD2A Tudor inh 18µM, BAZ2B block 10µM | JMJD2E inh-1 6.3µM | JMJD2E inh-2 6.3µM | FDH counter inactive
CN1CCN(C2CCN(Cc3ccc(O)c4ncccc34)CC2)CC1	JMJD2A Tudor inh 45µM, BAZ2B block 8.9µM (no result: Sfp PPTase inh) | JMJD2E inh-1 3.2µM | JMJD2E inh-2 3.2µM | FDH counter inactive
O=C1CC(=O)N(CCNc2ncc(C(F)(F)F)cc2Cl)C(=O)N1	none
CCCn1c(COc2ccc(C(=O)O)cc2)nc2ccccc21	none
CCCCn1c(NC(C)=O)c(C#N)c2nc3ccccc3nc21	G9a inh-1 inconclusive
O=C(Nc1nnc(-c2ccco2)o1)c1ccc(S(=O)(=O)N2CCCC2)cc1	G9a inh-1 inconclusive (no result: BAZ2B block)
Cc1ccc(S(=O)(=O)Nc2cccc(NC(=O)CN3CCCCC3)c2)cc1	HP1b binding inh inconclusive, G9a inh-1 inconclusive, JMJD2A Tudor inh inconclusive, BAZ2B block inconclusive | G9a inh-2 2.8
c1ccc2[nH]c(Cn3nnc4ccccc43)nc2c1	none (no result: Sfp PPTase inh)
O=S(=O)(Nc1ccccc1)c1ccc(O)c2ncccc12	none (no result: Sfp PPTase inh, HP1b binding inh, G9a inh-1, JMJD2A Tudor inh, BAZ2B block) | JMJD2E inh-1 9.1µM | JMJD2E inh-2 9.1µM | FDH counter inactive
CN1N/C(=C\c2ccccc2)N=C2C(=O)N(C)C(=O)N=C21	none (no result: Sfp PPTase inh, G9a inh-1, BAZ2B block)
Oc1ccc(CCc2c(F)cccc2F)c2cccnc12	none (no result: Sfp PPTase inh, HP1b binding inh, G9a inh-1, BAZ2B block) | JMJD2E inh-1 8.1µM | JMJD2E inh-2 13µM | FDH counter inactive | JMJD2E MALDI inh 39
O=S(=O)(c1ccc(O)c2ncccc12)N1CCCCC1	none (no result: Sfp PPTase inh, HP1b binding inh, G9a inh-1, JMJD2A Tudor inh, BAZ2B block) | JMJD2E inh-1 18µM | JMJD2E inh-2 18µM | FDH counter inactive
O=S(=O)(NCc1ccccc1)c1ccc(O)c2ncccc12	none (no result: Sfp PPTase inh, HP1b binding inh, G9a inh-1, JMJD2A Tudor inh, BAZ2B block) | JMJD2E inh-1 32µM | JMJD2E inh-2 23µM | FDH counter inactive
CCOc1ccc(NC(=O)Cn2nc(CC)n3c(cc4sccc43)c2=O)cc1	none (no result: Sfp PPTase inh)
CC(=O)c1cc(-c2ccccc2)n(CCC(=O)NC2CCC(C)CC2)c1C (stereo unspecified)	none
Cn1nnc(NC(=S)NC(=O)c2cccs2)n1	G9a inh-1 0.79µM, JMJD2A Tudor inh 3.2µM, BAZ2B block inconclusive | G9a inh-2 7.1
